What all share (assay): qHTS profiling for inhibitors of Plasmodium falciparum proliferation (AID 504749); also: nearly all actives have a fitted effect of over 60% in size
Common to all, as to details: P. falciparum in erythrocytes, SYBR Green DNA, 72 h; series mostly up to 28.7 µM

One assay deals with CP329. The gist of the method: (§1)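 P. falciparum-infected erythrocytes (0.3% parasitemia, 2.5% hematocrit) incubated with compound 72 h at 37 C, 5% CO2. Parasite DNA detected by SYBR Green after lysis, overnight at room temperature; normalised to 0.29 uM artemisinin and DMSO.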
The test system of another assay is CP335. In a few lines:
as §1

Another assay relates to DFO2036. In a few lines: as §1
The next assay concerns DIV14. In a few lines: as §1
A further assay deals with DIV17. The gist of the method: as §1
The next assay deals with DIV30. The gist of the method:
as §1

The next assay concerns Dd2. The gist of the method: as §1
Another assay relates to FAB9. The gist of the method: as §1
Another assay relates to GB4. The gist of the method:
as §1

The next assay concerns ECU. The gist of the method:
as §1

Each structure is given as a SMILES string. Records with an inconclusive call do not appear. Activity calls are given as the source filed them. Calls follow the shape of the dose curve; as a rule, active = well fitted inhibition curve with a large enough effect; inconclusive = small, poorly fitted or top-dose-only effect; inactive = flat fitted curve, though single readings scatter.
Potency is read from the fitted curve at half-maximal effect.

As for `CCCCCCCC/C=C\CCCCCCCC(=O)O`, the Potency entry in the assay with CP329, in the assay with CP335, with DFO2036, in the assay with DIV14, with DIV17 and in the assay on DIV30 was “inactive” throughout. Besides, the Potency entry with Dd2, in the assay with FAB9 and in the assay on GB4 was “inactive” each time.

On to `CC1=C(/C=C/C(C)=C/C=C/C(C)=C/C=C/C=C(C)/C=C/C=C(C)/C=C/C2=C(C)C(=O)CCC2(C)C)C(C)(C)CCC1=O`, for which the Potency result with CP329, in the assay with CP335, in the assay on DFO2036, with DIV17, with DIV30 and in the assay on Dd2 was “inactive” in each case. For the same molecule, the Potency entry in the assay on ECU, in the assay with FAB9 and in the assay with GB4 was “inactive” throughout.

`O=C(COc1ccc(Cl)cc1)OCCNC12CC3CC(CC(C3)C1)C2`: the Potency result in the assay on CP329, in the assay with CP335, in the assay on DFO2036, in the assay on DIV14, with DIV17 and with Dd2 was “inactive” in each case. The Potency result in the assay with ECU and in the assay with FAB9 was “inactive” throughout.

Take `C[C@]12CCC(=O)C=C1CC[C@@H]1[C@@H]2[C@@H](O)C[C@@]2(C)[C@H]1CC[C@]2(O)C(=O)COP(=O)(O)O`: the Potency result in the assay with CP329, with CP335, in the assay with DFO2036, in the assay with DIV14, with DIV17 and in the assay on DIV30 was “inactive” each time. The Potency entry in the assay with Dd2, in the assay on ECU, in the assay with FAB9 and with GB4 was “inactive” throughout.

On to `Cc1cc(C(=O)NNCc2ccccc2)no1`, for which the Potency result in the assay with CP329, with CP335, with DFO2036, with DIV14, with DIV17 and in the assay on DIV30 was “inactive” each time. In addition, the Potency result in the assay with Dd2, in the assay with ECU, in the assay with FAB9 and in the assay with GB4 was “inactive” each time.

Consider `C[C@]12O[C@H](C[C@]1(O)CO)n1c3ccccc3c3c4c(c5c6ccccc6n2c5c31)CNC4=O`, for which the Potency is 0.426 µM (active) in the assay with CP329; 0.239 µM (active) with CP335; 0.316 µM (active) in the assay on DFO2036; 0.12 µM (active) with DIV14; 0.135 µM (active) in the assay on DIV17; 0.269 µM (active) in the assay with DIV30. Besides, the Potency with Dd2 was 0.355 µM (active); in the assay with ECU, 0.398 µM (active); with FAB9 it was 2 µM (active); with GB4, 0.269 µM (active).

With `O=S(=O)(O)c1ccc2c(N=Nc3ccc(S(=O)(=O)O)c4ccccc34)c(O)c(S(=O)(=O)O)cc2c1`, the Potency entry in the assay with CP329, with CP335, in the assay on DFO2036, with DIV14, in the assay on DIV17 and in the assay on DIV30 was “inactive” throughout. Also, the Potency entry with Dd2, with ECU, in the assay with FAB9 and with GB4 was “inactive” each time.

As for `O=S(=O)(O)c1cc(O)c2c(N=Nc3ccc(Nc4ccccc4)c4c(S(=O)(=O)O)cccc34)cc(S(=O)(=O)O)cc2c1`, the Potency result in the assay with CP329, in the assay on CP335, in the assay with DIV30, in the assay with ECU, in the assay on FAB9 and in the assay on GB4 was “inactive” throughout.

Consider `CC(=O)Oc1cc(C)c(OC(C)=O)c2ccccc12`, for which the Potency was 6.01 µM (active) with DIV14, 6.75 µM (active) with DIV17 and 7.57 µM (active) in the assay with GB4.

As for `CCCCCC(CC)COC(=O)CC(C(=O)OCC(CC)CCCC)S(=O)(=O)O` (stereo unspecified), the Potency entry with DFO2036, in the assay with Dd2, with ECU and with FAB9 was “inactive” throughout.

In the case of `CC[C@@]1(O)C(=O)OCc2c1cc1n(c2=O)Cc2cc3c([N+](=O)[O-])cccc3nc2-1`, the Potency is 12 µM (active) in the assay on CP329; 4.78 µM (active) in the assay with CP335; 5.01 µM (active) in the assay with DFO2036; 8.91 µM (active) in the assay on Dd2; 7.94 µM (active) in the assay with ECU; 6.75 µM (active) with GB4.

Regarding `C#C[C@]1(O)CC[C@H]2[C@@H]3CCC4=CCCC[C@@H]4[C@H]3C(=C)C[C@@]21CC`, the Potency entry in the assay on CP329, in the assay on DIV14, with DIV17, with DIV30, in the assay with Dd2 and in the assay on FAB9 was “inactive” in each case. In the assay on GB4, the Potency entry is “inactive”.

In the case of `O=C1CSC2(CCN(CCCN3c4ccccc4Sc4ccc(Cl)cc43)CC2)N1`, the Potency in the assay with DIV14 was 15.1 µM (active); in the assay on DIV17 it was 15.1 µM (active); with DIV30, 15.1 µM (active); with GB4, 16.9 µM (active). The Potency result with FAB9 was “inactive”.

Regarding `Clc1cc(Cl)c(OCC#CI)cc1Cl`, the Potency with DIV14 was 9.53 µM (active); in the assay on DIV17 it was 13.5 µM (active); in the assay on GB4 it was 10.7 µM (active).

Consider `CCOc1ccc(N=Nc2ccc(N)cc2N)cc1`, for which the Potency entry with CP329, in the assay with CP335, in the assay with DFO2036, in the assay with DIV30, with Dd2 and with FAB9 was “inactive” in each case.

Turning to `Oc1cc(O)c2c(c1)OC(c1ccc(O)c(O)c1)C(O)C2` (stereo unspecified), the Potency entry in the assay with CP329, with DFO2036, in the assay on DIV14, in the assay with DIV17, with DIV30 and in the assay on Dd2 was “inactive” each time. Further, the Potency entry in the assay on FAB9 was “inactive”.

Take `CCCCC(=O)O[C@]1(C(=O)CO)[C@H](C)C[C@H]2[C@@H]3CCC4=CC(=O)C=C[C@]4(C)[C@@]3(F)[C@@H](O)C[C@@]21C`: the Potency entry in the assay on CP329, with Dd2 and with FAB9 was “inactive” in each case.

Consider `CCN(CC)CCOc1ccc(-c2nc3cc(Cl)ccc3s2)cc1`, for which the Potency entry in the assay with CP329, in the assay with DIV30 and with FAB9 was “inactive” throughout. In addition, the Potency in the assay with DIV17 is 15.1 µM (active); in the assay on GB4 it was 16.9 µM (active).

`CCOc1ccc2c(c1)C(C)=CC(C)(C)N2`: the Potency result in the assay on CP329, in the assay on DFO2036, with DIV14, in the assay on DIV17, in the assay with DIV30 and in the assay with Dd2 was “inactive” in each case. Moreover, the Potency result with ECU, in the assay on FAB9 and in the assay on GB4 was “inactive” throughout.

As for `O=C(O)c1cc(=O)c2c3nc4ccccc4oc-3cc(=O)c2[nH]1`, the Potency result in the assay with CP329, in the assay on DFO2036, in the assay with DIV30 and in the assay with FAB9 was “inactive” each time. The figures for the Potency with Dd2 and in the assay on GB4 were 12.6 µM (active) and 16.9 µM (active), respectively.

Turning to `NC1C2CN(c3nc4c(cc3F)c(=O)c(C(=O)O)cn4-c3ccc(F)cc3F)CC12` (stereo unspecified), the Potency in the assay on CP335 was 6.01 µM (active). For the same molecule, in the assay on DIV30, the Potency entry is “inactive”.

Regarding `CCOC(=O)C1=C(C)NC(C)=C(C(=O)OCC)C1c1ccccc1C=CC(=O)OC(C)(C)C`, the Potency was 10.7 µM (active) in the assay on CP335; 11.2 µM (active) in the assay with DFO2036; 12 µM (active) in the assay on DIV14; 15.1 µM (active) in the assay with DIV17; 13.5 µM (active) in the assay on DIV30; 11.2 µM (active) in the assay on FAB9. The Potency in the assay with GB4 was 10.7 µM (active).

Turning to `CN=C(NC#N)Nc1ccc(C2=NNC(=O)C[C@@H]2C)cc1`, the Potency result with DFO2036, with Dd2, with ECU and in the assay on FAB9 was “inactive” in each case.

Turning to `CCCCC(CC)COC(=O)CC(C(=O)OCC(CC)CCCC)S(=O)(=O)O` (stereo unspecified), the Potency entry with CP329, with CP335, in the assay with DIV14, with DIV17, in the assay with DIV30 and in the assay with GB4 was “inactive” each time.

For the molecule `CN(C)CCCN1c2ccccc2C(C)(C)c2ccccc21`, the Potency entry with CP329, in the assay with DFO2036, in the assay with ECU and in the assay on FAB9 was “inactive” in each case. Moreover, the results for the Potency with DIV14 and with DIV17 were 8.49 µM (active) and 4.78 µM (active), respectively.

Take `O=CCCCC=O`: the Potency result with CP329, in the assay with DFO2036, in the assay on DIV14, in the assay on Dd2, in the assay on ECU and in the assay on FAB9 was “inactive” each time.

Take `O=C(O)c1cc(O)c2c(c1)[O][Bi][O]2`: the Potency result with CP329, in the assay on DFO2036, in the assay on DIV14, in the assay with DIV30, in the assay with Dd2 and in the assay with ECU was “inactive” in each case. The Potency entry in the assay on FAB9 and with GB4 was “inactive” throughout.

For `COc1cc(-c2ccc(-[n+]3nc(-c4ccccc4)nn3-c3ccc([N+](=O)[O-])cc3)c(OC)c2)ccc1-[n+]1nc(-c2ccccc2)nn1-c1ccc([N+](=O)[O-])cc1`, the Potency is 15.1 µM (active) in the assay on CP329; 12 µM (active) in the assay with DIV14; 15.1 µM (active) in the assay with DIV17; 12 µM (active) in the assay on DIV30; 12.6 µM (active) with ECU; 12 µM (active) in the assay with GB4.

For the origin of these results see PubChem BioAssay (NCATS).
